Bioassay records as filed in PubChem BioAssay.
DAX1 inh-1: DAX1 (NR0B1) inhibitors on StAR promoter, primary screen, cell-based, luminescence, SF-1 (NR5A1), full-length DAX-1; HEK293T StAR-luciferase reporter, SF-1/DAX-1 repression relief; inhibition, % at 6.8 µM; hit rate 1.1% among 370,000;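 active = inhibition above the mean over all tested compounds plus 3 SD, cut at about 3.6% in these data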;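 note: higher inhibition means more luminescence from relief of DAX-1 repression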
DAX1 inh-2: DAX1 (NR0B1) inhibitors, primary screen, cell-based, HEK293, Gal4-DAX1, luciferase luminescence; hit rate 0.99% among 340,000; inhibition, % at 6.75 µM; HEK293 Gal4-DAX1 luciferase reporter; AID 504766, 2011; Nuclear receptor subfamily 0 group B member 1 (Homo sapiens), P51843;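 active = inhibition above the mean over all tested compounds plus 3 SD, cut at about 4.2% in these data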;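 note: inhibition shows as a rise in luminescence from relieved DAX1 repression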
Target sequence (P51843 207-470 limits assumed): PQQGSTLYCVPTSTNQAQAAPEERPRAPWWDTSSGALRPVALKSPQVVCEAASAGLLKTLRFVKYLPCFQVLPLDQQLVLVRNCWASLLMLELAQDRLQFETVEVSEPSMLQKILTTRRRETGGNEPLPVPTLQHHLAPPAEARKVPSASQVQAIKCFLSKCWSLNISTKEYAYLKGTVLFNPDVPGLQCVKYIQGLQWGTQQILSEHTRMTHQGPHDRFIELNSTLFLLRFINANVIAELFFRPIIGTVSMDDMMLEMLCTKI
hcDAF12 agonist: H. contortus DAF-12 nuclear receptor activators, primary screen, cell-based, luminescence, HEK293, lit1-tk-luc reporter; HEK293 hcDAF-12 lit1-tk-luc reporter; 0% DMSO, 100% Δ7-dafachronic acid; hit rate 1.4% among 370,000; activation, % at 6.8 µM;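 active = activation above the mean of all tested compounds plus 3 SD, cut at about 5.5% in these data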
ssDAF12 agonist: S. stercoralis DAF-12 nuclear receptor activators, primary screen, cell-based, luminescence, HEK293, GRIP1 co-expression, lit1-tk-luc | activation, % at 6.8 µM | hit rate 1% among 370,000 | HEK293 ssDAF-12/GRIP1 lit1-tk-luc reporter; % of 3 µM dafachronic acid response | Nuclear hormone receptor DAF-12 (Strongyloides stercoralis);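 active = activation above the mean over all tested compounds plus 3 SD, cut at about 0.9% in these data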
hgDAF12 agonist: H. glycines DAF-12 receptor agonists, primary screen, cell-based, luminescence, HEK293, GAL4 fusion, UAS-luciferase. Nuclear hormone receptor DAF-12 (Heterodera glycines), GAL4 fusion. AID 687014, 2013. hit rate 1.8% among 370,000. activation, % at 6.8 µM. HEK293 GAL4-hgDAF12 UAS-luciferase reporter, agonist luminescence; normalized to butyrate control;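 active = activation above a cutoff set at the mean of all screened compounds plus 3 SD, cut at about 10% in these data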
DAX1 conf: DAX1 (NR0B1) inhibitors relieving SF-1 repression, confirmation, cell-based, luminescence, HEK293T, full-length DAX-1, SF-1 activated StAR promoter; shares compounds with DAX1 inh-1; HEK293T StAR-promoter luciferase reporter, SF-1/DAX-1 repression; inhibition, % at 6.8 µM; hit rate 87% among 2,400;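 active = inhibition above the average of every tested compound plus 3 SD, cut at about 3.8% in these data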
SF1 AF2mut Luc: StAR reporter signal changes without DAX1, counter-screen for DAX1 inhibitor project, cell-based, luminescence, AF-2 mutant SF-1, transactivation. shares compounds with DAX1 inh-1. HEK293 StAR-luciferase, SF-1 AF2 mutant. inhibition, % at 6.8 µM. hit rate 78% among 2,400. AID 652136, 2013;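 active = inhibition above the mean of all tested compounds plus 3 SD, cut at about 3% in these data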
LXR ag: LXR agonists, Gal4 luciferase reporter, confirmation, counter-screen for hcDAF-12 agonist project, cell-based, luminescence, HEK293, H. contortus campaign. activation, % at 6.8 µM. HEK293 Gal4-LXR tk-luc reporter, 24 h; normalized: DMSO 0%, positive control 100%. shares compounds with hcDAF12 agonist. 3,400 tested, under 10 active;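 active = mean percent activation of the reporter above a cutoff set as the average over tested compounds plus their standard deviation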
Target sequence (P55055 whole entry, looked up, the tested form may be a part): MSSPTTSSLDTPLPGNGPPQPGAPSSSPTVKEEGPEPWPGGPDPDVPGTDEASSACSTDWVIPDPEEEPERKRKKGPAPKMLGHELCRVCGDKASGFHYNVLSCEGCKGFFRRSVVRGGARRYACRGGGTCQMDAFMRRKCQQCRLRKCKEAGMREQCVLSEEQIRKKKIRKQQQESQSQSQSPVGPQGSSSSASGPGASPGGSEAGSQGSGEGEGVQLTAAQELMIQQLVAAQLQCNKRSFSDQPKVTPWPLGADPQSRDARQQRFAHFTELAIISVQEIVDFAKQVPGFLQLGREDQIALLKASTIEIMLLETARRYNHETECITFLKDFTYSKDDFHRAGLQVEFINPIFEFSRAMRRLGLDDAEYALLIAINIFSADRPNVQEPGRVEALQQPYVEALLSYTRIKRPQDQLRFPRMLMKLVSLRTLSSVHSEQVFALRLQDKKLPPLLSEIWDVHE
hcDAF12 ag: H. contortus DAF-12 receptor agonists, confirmation, cell-based, luminescence, HEK293, lit1-tk-luc, triplicate; shares compounds with hcDAF12 agonist; HEK293 hcDAF-12 lit1-tk-luc reporter; % of Δ7-dafachronic acid response; activation, % at 6.8 µM; hit rate 61% among 3,400; AID 743032, 2013;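 active = mean activation across triplicate tests above the threshold derived from the earlier primary screen, cut at about 5.5% in these data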
hgDAF12 ag: H. glycines DAF-12 receptor agonists, confirmation, cell-based, luminescence, HEK293, GAL4-LBD fusion. shares compounds with hgDAF12 agonist. hit rate 80% among 3,300. AID 743050, 2013. HEK293 GAL4-hgDAF12 luciferase reporter, agonist mode; percent of butyrate response. activation, % at 6.8 µM;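 active = mean activation over triplicate wells above the hit cutoff derived from the earlier primary screen, cut at about 11% in these data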
LXRb DAF12 ctr: LXR agonists, Gal4 luciferase reporter, confirmation, counter-screen for hgDAF-12 agonist project, cell-based, luminescence, HEK293, H. glycines campaign; 3,300 tested, under 10 active; activation, % at 6.8 µM; shares compounds with hgDAF12 agonist; 24 h;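 active = mean activation of the triplicate above a set limit carried over from the primary screen, none filed active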
Hits are given with their value; – = inactive; · = no result shown. This is a sample that favours compounds with a hit; in the whole collection about 4.1% have one here.

SMILES | DAX1 inh-1 | DAX1 inh-2 | hcDAF12 agonist | ssDAF12 agonist | hgDAF12 agonist | DAX1 conf | SF1 AF2mut Luc | hgDAF12 ag | LXRb DAF12 ctr | others
O=C1c2ccccc2C2Cc3nnccc3CN12 (stereo unspecified) | – | · | – | – | – | · | · | · | ·
C=CCNc1nc(-c2cc3ccccc3o2)cs1 | 6.5 | – | 9.1 | 1.5 | 18 | 14 | 4.1 | 18 | – | LXR ag=–;hcDAF12 ag=8.3
O=C(CSc1nc2scc(-c3ccccc3)c2c(=O)[nH]1)NC1CCCCC1 | – | · | – | – | – | · | · | · | ·
O=C(Nc1ncccc1O)c1ccc(S(=O)(=O)Nc2ccccc2)cc1 | 84.7 | 11.3 | 13.3 | – | 85.2 | 111.5 | 57.7 | 80.9 | – | LXR ag=–;hcDAF12 ag=8.0
COc1cccc(N=Cc2nc(-c3ccccc3)oc2OC(C)=O)c1 | – | – | – | – | – | · | · | · | ·
CC(C)(C)c1ccc(-c2nnc(SCC(=O)c3ccc([N+](=O)[O-])cc3)n2-c2ccc(Cl)cc2)cc1 | – | · | – | – | – | · | · | · | ·
O=C(Cc1ccccc1Cl)NCCN1C(=O)C2C3C=CC(C3)C2C1=O (stereo unspecified) | – | · | – | – | – | · | · | · | ·
CC(C)(C)c1ccc(NC(=O)Nc2ccc(OCC(=O)N3CCOCC3)cc2)cc1 | 5.1 | – | 6.4 | – | 15.2 | 7.8 | 4.5 | 21.9 | –
COc1ccc(/C=C/C(=O)Nc2ccccc2C(=O)O)cc1 | 5.2 | – | 6.2 | – | 14 | 7.9 | – | 11 | –
CC(=O)Nc1ccc2nc(-c3ccccc3)cn2c1 | 6.0 | – | – | – | 20.9 | 10.0 | 6.6 | 16.6 | –
CN(C)/N=C/c1cc([N+](=O)[O-])ccc1O | – | – | – | – | – | · | · | · | ·
Cc1nc2nc(-c3ccccc3)cn2nc1C | 4.8 | – | 6.2 | – | 13.7 | 11.4 | 5.1 | 11.9 | –
O=C(Nc1nc2cc3c(cc2s1)OCCO3)C1CCCCC1 | 15 | – | – | – | 13 | 12 | 4.4 | 15 | –
Cc1cccc(N2CC(C(=O)Nc3ccc4c(c3)OCCO4)CC2=O)c1C (stereo unspecified) | – | – | – | – | – | · | · | · | ·
C/C(=N\NC(=O)c1cccs1)c1cccnc1 | 5.5 | – | 8.4 | – | 24.6 | – | – | – | – | LXR ag=–;hcDAF12 ag=–
Cc1ccc(NC(=O)/C(Cl)=C/c2ccccc2)cc1C | 7.0 | – | 9.7 | 1.0 | 19.9 | 19.5 | 8.2 | 21.4 | – | LXR ag=–;hcDAF12 ag=8.4
CN(C)c1ccc(CNn2cnnc2SCc2ccc(F)cc2)cc1 | – | – | – | – | – | · | · | · | ·
CSCCC(=O)N1CCC(n2nccc2NC(=O)c2ccc3c(c2)OCO3)CC1 | 6.3 | – | – | – | 23 | 6.3 | 5.7 | 16 | –
Cc1nn(-c2nnc(NC3CCCCC3)nn2)c(C)c1Br | 5.2 | – | 6.1 | 1.8 | 17.9 | 12.7 | 8.3 | 15.6 | –
Cc1nn(-c2ccccc2)c(Cl)c1/C=N/Nc1nc2ccccc2[nH]1 | 4.8 | – | 9.5 | 1.4 | 24 | 18 | 6.3 | 22 | – | LXR ag=–;hcDAF12 ag=7.8
O=C(c1cnn(-c2ccccc2)c1)c1ccccc1O | 6.1 | – | 7.9 | – | 22.9 | 13.2 | 7.9 | 19.5 | – | LXR ag=–;hcDAF12 ag=7.1
Oc1cccc(-c2nc3ccccc3s2)c1 | 5.3 | – | 21.3 | 3.6 | 17.4 | 11.0 | 8.3 | 23.8 | – | LXR ag=–;hcDAF12 ag=15.6
Cc1cc(C)c2sc(NC(=O)C3=COCCO3)nc2c1 | 14 | – | 10 | – | 21 | 9.5 | 4.3 | 17 | – | LXR ag=–;hcDAF12 ag=–
COc1ccc2oc(C(=O)NN3C(C)CCCC3C)c(C)c2c1 (stereo unspecified) | – | – | – | – | – | · | · | · | ·
COc1cc(C(=O)NC2CC2)cc(OC)c1OC | – | · | – | – | – | · | · | · | ·
SMILES | DAX1 inh-1 | DAX1 inh-2 | hcDAF12 agonist | ssDAF12 agonist | hgDAF12 agonist | DAX1 conf | SF1 AF2mut Luc | hgDAF12 ag | LXRb DAF12 ctr | others
Cc1c(NC(=S)NC(=O)c2sc3ccccc3c2Cl)cccc1C(=O)O | 5.9 | – | – | – | 18 | 9.6 | 6.8 | 16 | –
COc1ccc(-n2c(SCC(=O)Nc3ccccc3-c3ccccc3)nnc2-c2ccco2)cc1 | – | · | – | – | – | · | · | · | ·
CC1=CC2C3C(=O)N(c4ccccc4)C(=O)C3C1C(=O)C2(O)C(C)C (stereo unspecified) | – | · | – | – | – | · | · | · | ·
CN(C(=O)c1ccc2nc(N)sc2c1)c1ccccc1 | – | – | – | – | – | · | · | · | ·
Cc1ccc2nc(CN(C)C(=O)[C@H]3O[C@@H](n4ccc(N)nc4=O)[C@H](O)[C@@H]3O)[nH]c2c1 | – | · | – | – | – | · | · | · | ·
Cc1ccc2nc(-c3ccc(NC(=O)COC(=O)c4ccc(Br)o4)cc3)sc2c1 | 6.6 | 5.7 | 18 | 3.0 | 28 | 9.7 | 4.2 | 24 | – | LXR ag=–;hcDAF12 ag=13
CC(C)C(=O)N1CCN(c2ccc(NC(=O)c3cccs3)cc2)CC1 | – | – | – | – | – | · | · | · | ·
Cc1ccc(NC(=O)c2ccccc2)s1 | 4.5 | – | 6.9 | – | 20 | 15 | 11 | 15 | – | LXR ag=–;hcDAF12 ag=8.3
CNC(=S)N/N=C/c1c(C(=O)OC)cnn1-c1ccc(Cl)cc1 | · | · | – | – | – | · | · | · | ·
C=CCn1c(C)cc(C(=O)Cn2nc(C(=O)O)c3ccccc3c2=O)c1C | 5.0 | – | – | 0.9 | 15 | 10 | 4.0 | 13 | –
CC(C1CC2CCC1C2)n1c(-c2cccs2)n[nH]c1=S (stereo unspecified) | – | – | – | – | – | · | · | · | ·
